As a reminder, the residual activity is the signal under treatment as a percentage of the control signal.

The target in one assay is T1, Ephrin type-A receptor 1 (Homo sapiens) (UniProt P21709).
T1 sequence (whole entry): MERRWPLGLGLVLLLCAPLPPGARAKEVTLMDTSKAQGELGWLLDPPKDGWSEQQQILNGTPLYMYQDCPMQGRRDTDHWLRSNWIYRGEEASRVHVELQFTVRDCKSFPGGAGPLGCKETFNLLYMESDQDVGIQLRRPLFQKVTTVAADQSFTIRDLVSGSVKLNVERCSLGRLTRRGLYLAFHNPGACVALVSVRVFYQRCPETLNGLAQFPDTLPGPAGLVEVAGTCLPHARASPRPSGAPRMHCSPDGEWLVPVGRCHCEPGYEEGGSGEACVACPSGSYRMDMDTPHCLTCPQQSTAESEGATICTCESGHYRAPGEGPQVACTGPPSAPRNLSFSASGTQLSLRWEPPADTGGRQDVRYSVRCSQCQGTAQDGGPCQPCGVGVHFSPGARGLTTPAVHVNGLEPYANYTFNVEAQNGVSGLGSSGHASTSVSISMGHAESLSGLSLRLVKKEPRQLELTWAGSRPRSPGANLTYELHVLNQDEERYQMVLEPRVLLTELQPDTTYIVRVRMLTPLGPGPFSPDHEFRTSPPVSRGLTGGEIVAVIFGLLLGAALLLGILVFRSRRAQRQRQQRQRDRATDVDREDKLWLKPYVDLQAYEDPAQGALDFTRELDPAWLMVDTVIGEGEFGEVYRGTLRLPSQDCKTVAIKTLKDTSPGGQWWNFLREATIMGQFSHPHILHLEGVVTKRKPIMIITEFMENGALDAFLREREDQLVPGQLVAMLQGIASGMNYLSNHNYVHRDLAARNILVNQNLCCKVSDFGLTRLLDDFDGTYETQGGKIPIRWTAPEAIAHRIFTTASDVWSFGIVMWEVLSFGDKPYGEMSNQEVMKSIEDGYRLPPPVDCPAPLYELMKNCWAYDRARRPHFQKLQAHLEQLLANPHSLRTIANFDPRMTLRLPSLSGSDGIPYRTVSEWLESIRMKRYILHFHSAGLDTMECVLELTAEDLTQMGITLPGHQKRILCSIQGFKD
Particulars: at 1 µM.
For the molecule `O=C1NC(=O)C(c2c[nH]c3ccccc23)=C1c1c[nH]c2ccccc12`, the residual activity came out at 77%.
As to `COc1ccc(Cl)cc1NC(=O)Nc1cc(C)nc2ccccc12`, the residual activity came to 89%.
Take `COc1ccc2c(c1)c(C1=C(c3c[nH]c4ccccc34)C(=O)NC1=O)cn2CCCN(C)C`: the residual activity is 71%.
In the case of `NCCNc1ncc(C(N)=O)c(Nc2cccc(C(F)(F)F)c2)n1`, the residual activity worked out at 81%.
`CCCCc1c(-c2ccc(OC)cc2)[nH]c2nccnc12`: the residual activity worked out at 29%.
Take `COc1cc2nccc(Oc3ccc(NC(=O)Nc4cc(C)on4)c(Cl)c3)c2cc1OC`: the residual activity came out at 10%.

The next assay has as its target T1, Ephrin type-A receptor 1 (Homo sapiens). Particulars: at 10 µM.
On to `CN(C)S(=O)(=O)c1ccc2c(c1)/C(=C/c1cc3c([nH]1)CCCC3)C(=O)N2`, for which the residual activity stood at 96%.
For `CC(C)c1nn(-c2c(Cl)cccc2Cl)c2nc(Cc3ccc(OCCO)cc3)[nH]c(=O)c12`, the residual activity stood at 73%.
Consider `COc1cc2c(cc1OC)-c1n[nH]c(Nc3cccc(F)c3)c1C2`, for which the residual activity was found to be 34%.
With `O=C(NC(NC(=S)Nc1ccc(F)c([N+](=O)[O-])c1)C(Cl)(Cl)Cl)C(c1ccccc1)c1ccccc1` (configuration not stated), the residual activity was 92%.
`O=c1c(-c2ccc(F)cc2)c(-c2ccncc2)[nH]n1-c1ccc(Cl)cc1`: the residual activity was 56%.
As to `CCCC(=O)Oc1ccc2[nH]c(C(=O)c3cc4ccccc4[nH]3)cc2c1`, the residual activity turned out to be 94%.
Turning to `O=C1Nc2ccccc2/C1=C\c1c(Cl)[nH]c2ccccc12`, the residual activity came to 72%.
With `CC(C)N(CCC(=O)c1ccc2ccccc2c1)Cc1ccccc1`, the residual activity is 85%.
Same read-out and setting: with `Nc1nc(Nc2ccc(S(N)(=O)=O)cc2)nn1C(=O)c1c(F)cccc1F` the figure was 6%.
Consider `O=C(c1ccccc1)c1ccc(N2CCOCC2)cc1O`, for which the residual activity turned out to be 95%.
Take `Cc1cc(C)c(/C=C2\C(=O)Nc3ccccc32)[nH]1`: the residual activity came to 103%.
